# Screen size: about 310,000 compounds; about 14,000 (4.5%) showed an effect of 50% or more. The effect is printed as a negative number. This excerpt belongs to a sample that is enriched for strong results.
# Biological target: human ether-à-go-go-related gene (hERG) potassium channel (human, UniProt Q12809)
# Test: primary screen, population patch clamp on CHO cells stably expressing hERG; higher = less effect of the substance
# 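Note: peak tail current of the secondary pulse compared with the same well before compound.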
# Chain of human ether-à-go-go-related gene (hERG) potassium channel (Q12809 whole entry, looked up): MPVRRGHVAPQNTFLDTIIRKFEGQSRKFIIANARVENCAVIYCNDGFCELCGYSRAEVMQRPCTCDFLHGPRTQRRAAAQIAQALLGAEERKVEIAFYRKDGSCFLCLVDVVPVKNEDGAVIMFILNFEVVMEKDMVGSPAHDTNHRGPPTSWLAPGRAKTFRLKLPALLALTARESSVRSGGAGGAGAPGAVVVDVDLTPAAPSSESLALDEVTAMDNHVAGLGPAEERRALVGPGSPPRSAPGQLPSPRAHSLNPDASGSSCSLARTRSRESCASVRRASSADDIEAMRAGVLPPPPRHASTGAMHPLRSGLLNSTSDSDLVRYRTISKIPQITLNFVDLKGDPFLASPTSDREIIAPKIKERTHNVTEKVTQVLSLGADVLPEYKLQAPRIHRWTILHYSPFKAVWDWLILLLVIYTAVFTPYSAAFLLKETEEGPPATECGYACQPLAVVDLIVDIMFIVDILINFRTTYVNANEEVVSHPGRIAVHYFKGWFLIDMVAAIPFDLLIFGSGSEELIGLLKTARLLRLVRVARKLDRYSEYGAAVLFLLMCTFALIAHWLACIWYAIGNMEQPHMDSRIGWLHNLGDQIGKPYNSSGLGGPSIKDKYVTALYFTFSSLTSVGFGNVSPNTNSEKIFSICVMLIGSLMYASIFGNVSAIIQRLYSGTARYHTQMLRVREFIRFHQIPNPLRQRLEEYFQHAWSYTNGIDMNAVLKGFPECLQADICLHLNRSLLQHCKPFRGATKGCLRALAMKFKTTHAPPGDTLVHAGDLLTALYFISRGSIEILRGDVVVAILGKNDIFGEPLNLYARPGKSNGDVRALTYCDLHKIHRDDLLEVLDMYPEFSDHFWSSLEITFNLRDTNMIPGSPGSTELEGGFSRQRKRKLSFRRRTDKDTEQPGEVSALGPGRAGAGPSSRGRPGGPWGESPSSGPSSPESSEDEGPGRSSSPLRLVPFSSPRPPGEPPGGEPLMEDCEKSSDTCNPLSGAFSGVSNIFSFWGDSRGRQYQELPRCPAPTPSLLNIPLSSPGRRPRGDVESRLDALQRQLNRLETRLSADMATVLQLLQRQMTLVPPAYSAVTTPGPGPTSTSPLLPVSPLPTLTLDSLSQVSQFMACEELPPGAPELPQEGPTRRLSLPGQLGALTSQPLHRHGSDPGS
row,SMILES,"hERG current change (%, negative = inhibition) at 10uM"
1,Cc1ccccc1CNC(=O)CCCn1ncn2c(cc3occc32)c1=O,-14.7%
2,COc1ccc(-n2cnc3cc(NCc4ccco4)ccc32)cc1,-67.3%
3,Cc1cccc(C(=O)Oc2ccccc2C(=O)N2CCOCC2)c1,-8.06%
4,Cc1ccc(-c2cc(C(=O)NCc3ccccn3)no2)cc1,0.477%
5,CCCC(NC(=O)COc1cc2c(c3oc(=O)cc(C)c13)CCC(C)(C)O2)C(=O)O (stereo not shown),18.4%
6,O=C1CN(Cc2nc3cc(Cl)ccc3c(=O)[nH]2)CCN1,25.4%
7,C[N+]1(CCC(C(N)=O)(c2ccccc2)c2ccccc2)CCCCC1.[Br-],10.7%
8,CCN1CCN(c2nc(-c3ccccc3Cl)nc3ccccc23)CC1.Cl,-69.9%
9,CCOC(=O)c1[nH]c2ccc(OC)cc2c1NC(=O)CCN1CCSCC1,-5.8%
10,CCN(CC)CCN(C(=O)c1ccc2c(c1)CCCC2)c1nc2ccc(F)cc2s1.Cl,-1.94%
11,CCOc1nc(Nc2cc(Cl)ccc2OC)nc(OCC)n1,19.7%
12,Cc1nnc2n1N=C(c1ccc(F)cc1F)CS2,-3.32%
13,COc1ccc(-n2c(CN3CCC(C)CC3)nc3ccc([N+](=O)[O-])cc3c2=O)c(OC)c1,4.93%
14,CC1CCN(S(=O)(=O)c2ccc3c(c2)N(CC(=O)NCCCN2CCCCC2)C(=O)CS3)CC1,-10.6%
15,Cc1ccc(CN2C3CCCC2CC(NC(=S)NCc2ccccc2)C3)cc1 (stereo not shown),-72.4%
16,NC(=O)c1nc(C(=O)N2CCN(c3ccccc3)CC2)c2ccccc2n1,2.14%
17,O=S(=O)(c1ccc(OCC(O)CN2CCN(c3ccccc3O)CC2)cc1)N1CCOCC1 (stereo not shown),-6.91%
18,O=C(c1ccccc1)N1CCN(C(=O)c2ccccc2)CC1,1.49%
19,COc1ccc(S(=O)(=O)N2CCCCC2)cc1NC(=O)CCNC(=O)c1ccccc1Cl,-11%
20,Cc1nc2ccc(Br)cn2c1NC(C)(C)C,-20.9%
21,O=C(C1CCN(c2ncnc3c2nc2n3CCCCC2)CC1)N1CCN(c2ccccc2F)CC1,-33.1%
22,Cc1ccc(NC(=O)N2CCCc3ccccc32)cc1C,-29.2%
23,CN(Cc1ccccc1)CC(O)COc1ccc(CNCc2cccnc2)cc1 (stereo not shown),1.13%
24,CC1(C)CC(=O)C=C(NNC(=O)C2CCCCC2)C1,8.47%
25,Cc1ccc(C(=O)N/C(=C\c2ccc(-c3ccc(Cl)cc3)o2)C(=O)NCCCN(C)C)cc1,-85%

# — article PMC4336329 (PLoS ONE, 2015)
